Experimental data reported in the supplement of paper PMC10849652.
Of roughly 8,800 targets only a part is listed; those with a hit were picked by preference. About 0.5% of all pairs of compound and target were hits.

Columns and labels:
Assay in all cases: log2 fold change, soluble protein after heating vs DMSO (PISA); higher = thermal stabilisation; K562 lysate, 10 uM; active = over 0.2 and 3.5 SD of the protein, either way, in both replicates (recomputed)
[1] = compound: Cc1cn(-c2cc(NC(=O)c3ccc(C)c(Nc4nccc(-c5cccnc5)n4)c3)cc(C(F)(F)F)c2)cn1 [nilotinib]
Method in brief: (§1)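 A 30 min treatment with 10 μM compound was applied to crude K562 extract at 1 mg/mL protein in PBS pH 7.4 with 1 mM MgCl2. Heating for 3 min spanned 48°C-58°C, after which aliquots were pooled, adjusted to 0.5% NP-40 at 4°C and spun at 21,000xg for 90 min. TMTpro 16plex LC-MS/MS of the supernatant, with channel sums equalised, gave values recorded as log-two fold change in thermal stability against solvent controls, from duplicates.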

[2] = compound: Cc1nc(Nc2n[nH]c3c2CN(C(=O)N[C@H](CN(C)C)c2ccccc2)C3(C)C)c2sccc2n1
Method in brief: as §1

[3] = compound: Cc1nc(Nc2ncc(C(=O)Nc3c(C)cccc3Cl)s2)cc(N2CCN(CCO)CC2)n1 [dasatinib]
Method in brief: as §1

[4] = compound: Cc1ncc(-c2ccnc(Nc3ccc(S(C)(=O)=O)cc3)n2)n1C(C)C
Method in brief: as §1

[5] = compound: Cn1cc(-c2ccc3c(c2)CCN3C(=O)Cc2cccc(C(F)(F)F)c2)c2c(N)ncnc21
Method in brief: as §1

[6] = compound: Cn1cc(CNCC2CCN(c3ncc(C(=O)NO)cn3)CC2)c2ccccc21 [quisinostat]
Method in brief: as §1

[7] = compound: Cn1cncc1[C@@](N)(c1ccc(Cl)cc1)c1ccc2c(c1)c(-c1cccc(Cl)c1)cc(=O)n2C [tipifarnib]
Method in brief: as §1

[8] = compound: NC(=O)Nc1cc(-c2cccc(F)c2)sc1C(=O)N[C@H]1CCCNC1
Method in brief: as §1

[9] = compound: NC(=O)c1cnc(N[C@@H]2CCCC[C@@H]2N)nc1Nc1cccc(-n2nccn2)c1
Method in brief: as §1

[10] = compound: NC1(c2ccc(-c3nc4ccn5c(=O)[nH]nc5c4cc3-c3ccccc3)cc2)CCC1
Method in brief: as §1

[11] = compound: NCC(=O)Nc1ccc(-n2nc(C(F)(F)F)cc2-c2ccc3c(ccc4ccccc43)c2)cc1
Method in brief: as §1

[12] = compound: O=C(CCCCCCC(=O)Nc1ccccc1)NO [vorinostat]
Method in brief: as §1

[13] = compound: O=C(O)c1ccc2c(c1)nc(Nc1cccc(Cl)c1)c1ccncc12 [silmitasertib]
Method in brief: as §1

[14] = compound: O=C1NC(=O)C(c2cnc3ccccn23)=C1c1cn2c3c(cc(F)cc13)CN(C(=O)N1CCCCC1)CC2
Method in brief: as §1

[15] = compound: c1cn2cc(-c3ccc4cn[nH]c4c3)nc(Nc3ccc(N4CCOCC4)cc3)c2n1 [entospletinib]
Method in brief: as §1

Measured: log2 fold change

TUBA3C (UniProt P0DPH7)
Sequence of UniProt P0DPH7 (P0DPH7 whole entry, looked up): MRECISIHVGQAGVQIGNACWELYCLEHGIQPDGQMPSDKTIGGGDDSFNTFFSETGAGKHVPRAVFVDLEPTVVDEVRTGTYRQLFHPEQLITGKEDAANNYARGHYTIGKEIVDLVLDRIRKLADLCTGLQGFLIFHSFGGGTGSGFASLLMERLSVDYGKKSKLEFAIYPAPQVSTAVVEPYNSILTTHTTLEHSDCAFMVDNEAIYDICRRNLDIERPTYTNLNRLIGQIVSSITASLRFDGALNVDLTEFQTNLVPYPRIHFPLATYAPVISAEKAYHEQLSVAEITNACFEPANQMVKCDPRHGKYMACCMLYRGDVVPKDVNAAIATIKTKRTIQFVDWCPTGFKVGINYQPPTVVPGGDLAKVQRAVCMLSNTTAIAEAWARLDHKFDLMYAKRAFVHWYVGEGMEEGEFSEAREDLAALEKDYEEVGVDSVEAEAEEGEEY
inactive: [1] -0.009 | [2] -0.029 | [3] -0.018 | [4] -0.001 | [5] -0.05 | [6] -0.098 | [7] -0.025 | [8] 0.05 | [9] 0.022 | [10] 0.005 | [11] 0 | [13] 0.017 | [14] -0.008 | [15] -0.007
active: [12] -0.913

TRIM33 isoform 2 (UniProt Q9UPN9)
Sequence of UniProt Q9UPN9 (Q9UPN9 whole entry, looked up): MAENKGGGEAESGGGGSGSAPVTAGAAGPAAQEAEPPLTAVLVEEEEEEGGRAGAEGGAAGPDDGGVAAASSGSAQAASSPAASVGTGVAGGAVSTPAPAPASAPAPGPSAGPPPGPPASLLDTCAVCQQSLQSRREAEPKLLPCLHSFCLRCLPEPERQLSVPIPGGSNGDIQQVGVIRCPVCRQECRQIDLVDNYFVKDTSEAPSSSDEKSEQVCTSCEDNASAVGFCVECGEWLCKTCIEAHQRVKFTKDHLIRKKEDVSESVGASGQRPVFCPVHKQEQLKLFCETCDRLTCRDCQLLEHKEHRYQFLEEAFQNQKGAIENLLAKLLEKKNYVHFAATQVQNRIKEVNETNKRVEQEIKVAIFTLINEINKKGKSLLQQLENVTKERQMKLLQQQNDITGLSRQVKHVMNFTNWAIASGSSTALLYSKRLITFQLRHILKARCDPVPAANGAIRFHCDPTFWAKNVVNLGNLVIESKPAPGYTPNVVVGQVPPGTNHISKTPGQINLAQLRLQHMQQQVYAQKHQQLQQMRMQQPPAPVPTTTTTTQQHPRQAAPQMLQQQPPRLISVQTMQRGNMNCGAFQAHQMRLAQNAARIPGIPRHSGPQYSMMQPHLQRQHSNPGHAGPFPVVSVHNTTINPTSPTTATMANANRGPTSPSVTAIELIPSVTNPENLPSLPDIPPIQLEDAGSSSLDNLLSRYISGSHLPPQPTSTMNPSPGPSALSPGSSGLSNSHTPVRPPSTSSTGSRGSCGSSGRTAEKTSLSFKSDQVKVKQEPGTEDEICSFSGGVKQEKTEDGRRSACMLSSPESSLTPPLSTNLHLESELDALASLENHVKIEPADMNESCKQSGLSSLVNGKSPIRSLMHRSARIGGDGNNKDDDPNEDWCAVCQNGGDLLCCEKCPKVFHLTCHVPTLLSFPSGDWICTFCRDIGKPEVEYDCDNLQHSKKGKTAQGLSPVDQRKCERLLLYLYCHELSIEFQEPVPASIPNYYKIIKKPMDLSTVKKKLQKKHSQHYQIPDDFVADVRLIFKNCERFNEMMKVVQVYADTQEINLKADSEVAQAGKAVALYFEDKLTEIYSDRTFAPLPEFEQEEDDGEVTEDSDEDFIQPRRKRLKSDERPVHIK
active: [12] -0.393
inactive: [1] 0.004 | [2] -0.012 | [3] -0.044 | [4] -0.015 | [5] 0.021 | [6] -0.035 | [7] 0.021 | [8] -0.01 | [9] 0.01 | [10] -0.025 | [11] -0.005 | [13] -0.026 | [14] -0.04 | [15] -0.024

THOC5 (UniProt Q13769)
inactive: [1] -0.035 | [2] 0.006 | [3] -0.014 | [4] -0.036 | [5] 0.029 | [6] -0.006 | [7] -0.019 | [8] 0.021 | [9] 0.009 | [10] -0.01 | [11] 0.012 | [12] -0.077 | [13] 0.011 | [14] 0.008 | [15] -0.009

TP53RK (UniProt Q96S44)
Sequence of UniProt Q96S44 (Q96S44 whole entry, looked up): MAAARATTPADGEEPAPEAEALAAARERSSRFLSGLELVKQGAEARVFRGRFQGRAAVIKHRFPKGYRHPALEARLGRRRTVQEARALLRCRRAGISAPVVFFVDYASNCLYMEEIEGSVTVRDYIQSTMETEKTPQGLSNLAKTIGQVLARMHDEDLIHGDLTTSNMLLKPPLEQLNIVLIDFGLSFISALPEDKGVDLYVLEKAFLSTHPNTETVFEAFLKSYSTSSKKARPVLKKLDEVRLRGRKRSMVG
inactive: [1] 0.011 | [2] 0 | [3] 0.052 | [4] 0.047 | [5] 0.057 | [6] 0.002 | [7] 0.048 | [8] 0.021 | [9] 0.041 | [10] -0.013 | [11] -0.017 | [12] 0.049 | [13] -0.19 | [14] -0.014 | [15] 0.031

TTMP isoform 3 (UniProt Q5BVD1)
Sequence of UniProt Q5BVD1 (Q5BVD1 whole entry, looked up): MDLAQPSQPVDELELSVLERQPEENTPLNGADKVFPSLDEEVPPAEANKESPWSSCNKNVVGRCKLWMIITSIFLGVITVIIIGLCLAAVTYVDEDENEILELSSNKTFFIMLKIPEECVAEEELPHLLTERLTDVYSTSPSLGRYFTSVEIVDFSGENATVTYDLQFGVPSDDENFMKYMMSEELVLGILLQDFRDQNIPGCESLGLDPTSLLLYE
inactive: [1] 0.118 | [2] -0.023 | [3] -0.079 | [4] -0.022 | [5] -0.046 | [6] -0.475 | [7] -0.089 | [8] 0.048 | [9] 0.116 | [10] -0.113 | [11] 0.253 | [12] 0.191 | [13] -0.074 | [14] 0.167 | [15] -0.032

TUBGCP2 isoform 4 (UniProt Q9BSJ2)
active: [12] -0.32
inactive: [1] -0.016 | [2] 0.012 | [3] -0.058 | [4] 0.012 | [5] 0.064 | [6] -0.091 | [7] -0.001 | [8] 0.037 | [9] 0 | [10] -0.016 | [11] 0.03 | [13] 0.051 | [14] 0.046 | [15] 0.042

TUBB (UniProt P07437)
Sequence of UniProt P07437 (P07437 whole entry, looked up): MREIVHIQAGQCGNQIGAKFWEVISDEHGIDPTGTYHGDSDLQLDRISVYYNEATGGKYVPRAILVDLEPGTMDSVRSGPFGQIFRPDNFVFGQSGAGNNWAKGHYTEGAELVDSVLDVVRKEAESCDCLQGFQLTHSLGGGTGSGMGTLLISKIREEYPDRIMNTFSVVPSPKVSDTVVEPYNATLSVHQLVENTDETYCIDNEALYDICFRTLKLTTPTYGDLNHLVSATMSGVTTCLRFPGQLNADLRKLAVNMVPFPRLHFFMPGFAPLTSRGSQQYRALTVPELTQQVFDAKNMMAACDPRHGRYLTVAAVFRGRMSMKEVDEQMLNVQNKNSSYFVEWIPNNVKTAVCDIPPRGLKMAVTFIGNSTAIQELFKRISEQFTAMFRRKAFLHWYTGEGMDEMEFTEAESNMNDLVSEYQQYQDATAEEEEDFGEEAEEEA
inactive: [1] 0.067 | [2] 0.016 | [3] -0.043 | [4] -0.001 | [5] -0.011 | [6] 0.004 | [7] 0.022 | [8] 0.048 | [9] -0.022 | [10] -0.003 | [11] 0.025 | [13] 0.009 | [14] 0.032 | [15] -0.018
active: [12] -0.529

TDRD3 isoform 3 (UniProt Q9H7E2)
inactive: [1] 0.261 | [2] -0.04 | [3] 0.033 | [4] 0.17 | [5] 0.01 | [6] -0.023 | [7] -0.152 | [8] 0.042 | [9] 0.014 | [10] 0.064 | [11] 0.23 | [12] -0.016 | [13] -0.03 | [14] 0.008 | [15] -0.041

TRAF2 isoform 2 (UniProt Q12933)
Sequence of UniProt Q12933 (Q12933 whole entry, looked up): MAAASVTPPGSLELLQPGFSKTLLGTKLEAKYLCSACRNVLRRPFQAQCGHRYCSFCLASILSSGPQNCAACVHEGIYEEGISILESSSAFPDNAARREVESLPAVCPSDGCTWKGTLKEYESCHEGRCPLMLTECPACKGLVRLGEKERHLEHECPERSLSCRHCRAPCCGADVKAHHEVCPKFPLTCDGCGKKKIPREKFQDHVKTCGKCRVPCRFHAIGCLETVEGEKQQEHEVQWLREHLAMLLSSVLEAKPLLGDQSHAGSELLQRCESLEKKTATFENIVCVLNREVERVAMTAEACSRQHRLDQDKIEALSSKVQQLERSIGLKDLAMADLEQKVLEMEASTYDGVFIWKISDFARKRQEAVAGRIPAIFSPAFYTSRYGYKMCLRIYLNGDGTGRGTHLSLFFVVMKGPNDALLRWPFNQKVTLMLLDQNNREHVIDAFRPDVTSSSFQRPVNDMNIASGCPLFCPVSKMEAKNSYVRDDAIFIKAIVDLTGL
inactive: [1] -0.02 | [2] 0.008 | [3] -0.024 | [4] 0.042 | [5] 0.01 | [6] -0.024 | [7] 0.005 | [8] -0.016 | [9] 0.001 | [10] -0.016 | [11] 0.014 | [13] 0.024 | [14] 0.031 | [15] 0.005
active: [12] -0.269

TPD52L2 isoform 7 (UniProt O43399)
Sequence of UniProt O43399 (O43399 whole entry, looked up): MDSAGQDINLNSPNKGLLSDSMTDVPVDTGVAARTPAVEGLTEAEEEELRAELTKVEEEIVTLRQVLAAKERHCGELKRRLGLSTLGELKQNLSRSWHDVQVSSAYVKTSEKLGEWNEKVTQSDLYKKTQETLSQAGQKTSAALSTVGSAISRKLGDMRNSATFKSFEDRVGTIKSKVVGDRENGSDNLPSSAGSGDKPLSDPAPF
inactive: [1] 0.022 | [2] 0.019 | [3] 0.056 | [4] 0.042 | [5] -0.009 | [6] 0.038 | [7] -0.012 | [8] -0.022 | [9] -0.039 | [10] 0.049 | [11] -0.043 | [12] 0.148 | [13] -0.044 | [14] -0.027 | [15] -0.016

TLE3 isoform 4 (UniProt Q04726)
inactive: [1] 0.011 | [2] 0.053 | [3] -0.002 | [4] 0.001 | [5] -0.038 | [6] 0.008 | [7] -0.003 | [8] 0.012 | [9] 0.001 | [10] -0.003 | [11] 0.011 | [12] 0.047 | [13] -0.052 | [14] -0.018 | [15] -0.009

UBXN6 (UniProt Q9BZV1)
inactive: [1] -0.033 | [2] 0.042 | [3] 0.017 | [4] -0.065 | [5] 0.046 | [6] 0.028 | [7] 0.016 | [8] 0.013 | [9] 0.068 | [10] -0.013 | [11] 0.04 | [13] 0.018 | [14] -0.026 | [15] -0.009
active: [12] -0.28

TLK1 isoform 2 (UniProt Q9UKI8)
inactive: [1] -0.044 | [3] -0.005 | [4] 0.188 | [5] -0.036 | [6] -0.23 | [7] 0.023 | [8] 0.133 | [9] 0.035 | [10] -0.021 | [11] 0.001 | [13] 0.117 | [14] 0.156 | [15] 0.04
active: [2] 0.414 | [12] -0.369

UBE3C (UniProt Q15386)
active: [12] -0.479
inactive: [1] -0.006 | [2] 0.025 | [3] -0.047 | [4] -0.017 | [5] 0.049 | [6] 0.013 | [7] 0.01 | [8] 0.061 | [9] 0.027 | [10] -0.053 | [11] -0.009 | [13] -0.001 | [14] 0 | [15] 0.05

TIAL1 isoform 2 (UniProt Q01085)
Sequence of UniProt Q01085 (Q01085 whole entry, looked up): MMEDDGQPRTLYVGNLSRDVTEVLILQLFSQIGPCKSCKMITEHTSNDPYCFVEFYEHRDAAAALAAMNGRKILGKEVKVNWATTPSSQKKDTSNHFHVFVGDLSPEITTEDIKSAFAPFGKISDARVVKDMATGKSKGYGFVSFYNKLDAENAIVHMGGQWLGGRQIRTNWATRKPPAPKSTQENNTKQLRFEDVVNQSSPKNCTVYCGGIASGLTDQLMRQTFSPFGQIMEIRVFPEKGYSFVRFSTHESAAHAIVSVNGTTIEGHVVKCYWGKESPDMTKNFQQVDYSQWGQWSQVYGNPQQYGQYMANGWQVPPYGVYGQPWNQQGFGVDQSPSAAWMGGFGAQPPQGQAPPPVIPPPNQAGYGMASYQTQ
inactive: [2] -0.013 | [3] 0.025 | [4] -0.015 | [5] 0.028 | [6] 0.039 | [7] -0.037 | [8] -0.016 | [9] 0.004 | [10] 0.033 | [11] -0.001 | [12] 0.041 | [13] 0.023 | [14] -0.049 | [15] 0.028
active: [1] -0.603

TTL (UniProt Q8NG68)
Sequence of UniProt Q8NG68 (Q8NG68 whole entry, looked up): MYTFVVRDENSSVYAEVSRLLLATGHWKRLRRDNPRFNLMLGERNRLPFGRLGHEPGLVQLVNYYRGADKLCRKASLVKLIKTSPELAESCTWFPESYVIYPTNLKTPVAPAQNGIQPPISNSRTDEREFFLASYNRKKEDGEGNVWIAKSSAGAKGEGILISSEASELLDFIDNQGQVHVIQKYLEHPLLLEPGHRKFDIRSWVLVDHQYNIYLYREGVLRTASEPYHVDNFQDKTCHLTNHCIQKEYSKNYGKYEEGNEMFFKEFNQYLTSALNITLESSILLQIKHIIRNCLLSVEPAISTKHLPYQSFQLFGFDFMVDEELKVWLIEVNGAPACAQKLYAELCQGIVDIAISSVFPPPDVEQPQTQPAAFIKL
inactive: [1] -0.045 | [2] -0.082 | [3] -0.049 | [4] -0.062 | [5] 0.056 | [6] -0.115 | [7] -0.008 | [8] 0.017 | [9] 0.018 | [10] 0.03 | [11] -0.027 | [13] 0.021 | [14] 0.057 | [15] 0.138
active: [12] -0.376

TRIP12 isoform 2 (UniProt Q14669)
active: [12] -0.266
inactive: [1] -0.019 | [2] 0.011 | [3] 0.003 | [4] 0.001 | [5] 0.039 | [6] -0.065 | [7] -0.017 | [8] 0.057 | [9] 0.016 | [10] 0.003 | [11] -0.057 | [13] 0.03 | [14] 0.005 | [15] -0.002

UGDH (UniProt O60701)
active: [3] 0.217
inactive: [1] 0.008 | [2] -0.012 | [4] 0.009 | [5] -0.034 | [6] 0.019 | [7] 0.007 | [8] 0.039 | [9] -0.01 | [10] 0.006 | [11] 0.039 | [12] -0.206 | [13] 0.001 | [14] 0.01 | [15] -0.01

TTK (UniProt P33981)
Sequence of UniProt P33981 (P33981 whole entry, looked up): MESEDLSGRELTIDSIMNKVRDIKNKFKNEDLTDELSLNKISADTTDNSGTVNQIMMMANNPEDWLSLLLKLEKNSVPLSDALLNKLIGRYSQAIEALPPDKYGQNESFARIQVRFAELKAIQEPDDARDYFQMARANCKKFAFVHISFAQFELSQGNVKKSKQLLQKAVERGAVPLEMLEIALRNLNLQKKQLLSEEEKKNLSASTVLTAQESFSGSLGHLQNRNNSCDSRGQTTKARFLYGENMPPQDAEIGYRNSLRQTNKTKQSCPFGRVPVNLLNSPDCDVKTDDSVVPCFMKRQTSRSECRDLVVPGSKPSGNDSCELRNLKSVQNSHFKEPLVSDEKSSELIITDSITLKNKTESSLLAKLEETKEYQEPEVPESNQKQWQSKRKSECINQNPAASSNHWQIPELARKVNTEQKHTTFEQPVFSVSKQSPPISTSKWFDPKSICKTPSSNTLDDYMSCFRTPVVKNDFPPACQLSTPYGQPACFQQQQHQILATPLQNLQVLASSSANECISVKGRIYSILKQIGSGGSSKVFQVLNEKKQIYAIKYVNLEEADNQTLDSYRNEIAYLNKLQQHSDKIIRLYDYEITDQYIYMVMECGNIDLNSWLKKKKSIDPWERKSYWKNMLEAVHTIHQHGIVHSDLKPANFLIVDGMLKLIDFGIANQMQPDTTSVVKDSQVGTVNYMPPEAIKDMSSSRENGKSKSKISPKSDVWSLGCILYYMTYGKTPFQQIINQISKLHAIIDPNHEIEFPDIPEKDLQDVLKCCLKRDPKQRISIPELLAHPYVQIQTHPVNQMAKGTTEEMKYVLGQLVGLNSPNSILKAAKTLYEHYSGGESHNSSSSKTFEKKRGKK
inactive: [1] 0.007 | [2] 0.236 | [3] -0.014 | [4] 0.185 | [5] 0.013 | [6] -0.062 | [7] -0.147 | [8] 0.034 | [9] -0.001 | [10] -0.057 | [11] -0.009 | [12] -0.183 | [13] 0.004 | [14] -0.03 | [15] -0.039

TMEM87B (UniProt Q96K49)
inactive: [1] 0.008 | [2] 0.086 | [3] -0.006 | [4] -0.02 | [5] 0.023 | [6] -0.012 | [7] -0.011 | [8] -0.016 | [9] -0.019 | [10] -0.048 | [11] -0.024 | [12] 0.018 | [13] 0.026 | [14] -0.037 | [15] -0.097

UFM1 (UniProt P61960)
Sequence of UniProt P61960 (P61960 whole entry, looked up): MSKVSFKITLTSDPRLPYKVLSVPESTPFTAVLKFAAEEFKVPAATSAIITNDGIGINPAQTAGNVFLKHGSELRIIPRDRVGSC
inactive: [1] 0.042 | [2] 0 | [3] -0.037 | [4] 0.107 | [5] -0.032 | [6] 0.321 | [7] 0.088 | [8] -0.116 | [9] -0.063 | [10] 0.043 | [11] -0.247 | [12] 0.036 | [13] -0.074 | [14] -0.109 | [15] -0.011
